From PubChem BioAssay (Tox21)
Values without a mark were called inactive. Records with an inconclusive call do not appear. A call without a number means that no potency is given here. Active and inactive are the calls of the source. Unless noted, calls follow the shape of the full dose curve.

Columns and labels:
[1] = Nuclear factor erythroid 2-related factor 2/antioxidant responsive element (Nrf2/ARE) small molecule agonists: qHTS cell viability counter screen in human keratinocytes (AID 1919968; active = well fitted curve in the direction sought with a large enough effect in the repeat runs; an effect the other way counts as inactive or inconclusive; also: nearly all actives have a fitted effect of over 55% in size; also: potency is read from the fitted curve at half-maximal effect)
Summary of the method: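 KeratinoSens cells (HaCaT keratinocytes stably carrying an ARE-luciferase reporter) were seeded at 1,500 cells/well and rested 5 h at 37 C/5% CO2. They were then exposed to compounds in DMSO for 23 h. Viability was read by CellTiter-Fluor fluorescence after 1 h.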

[2] = Nuclear factor erythroid 2-related factor 2/antioxidant responsive element (Nrf2/ARE) small molecule agonists: luciferase reporter gene qHTS assay in human keratinocytes (AID 1919969); also: nearly all actives have a fitted effect of over 35% in size
[3] = molecular target: Gonadotropin-releasing hormone receptor (Homo sapiens) (UniProt P30968); experiment: Human gonadotropin-releasing hormone receptor (GnRHR) small molecule agonists, calcium flux assay in GnRHR-HEK293 cells (AID 1920063); also: nearly all actives have a fitted effect of over 35% in size
Summary of the method: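 HEK293 cells stably expressing human GnRHR were plated 18 h at 37 °C, loaded with calcium dye 1 h at 37 °C, then given compound in agonist mode; fluorescence (Ex/Em 480/540) read kinetically for 3 min at 1 s intervals.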

[4] = molecular target: KiSS-1 receptor (Homo sapiens) (UniProt Q969F8); experiment: Human kisspeptin (KISS1R) small molecule agonists, calcium flux assay in KISS1R-HEK293 cells (AID 1920064; active = well fitted curve in the direction sought with a large enough effect in the repeat runs; an effect the other way counts as inactive or inconclusive)
Summary of the method: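 HEK293 cells stably expressing human KISS1R were plated 18 h at 37 °C, loaded with calcium dye for 1 h at 37 °C, then given compound by pin tool. Fluorescence (Ex/Em 480/540) was read kinetically for 3 min.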

[5] = p53 small molecule agonists, cell-based qHTS assay with human liver microsomes (AID 1963577)
Summary of the method: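 Cells carrying a p53-responsive bla reporter were rested 5 h (37 C, 5% CO2) before compound transfer. Human liver microsomes plus NADPH, 0.5 mg/mL final apiece, supplied metabolism during the 16 h 37 C exposure.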

[6] = p53 small molecule agonists, cell-based qHTS assay with rat liver microsomes: qHTS cell viability counter screen (AID 1963580); also: nearly all actives have a fitted effect of over 45% in size
Summary of the method: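 Intracellular ATP, by CellTiter-Glo luminescence, defines viability. HCT-116 p53RE-bla cells, 4,000 per well, were compound-treated in the presence of rat liver microsomes and NADPH for 16 h at 37 C.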

[7] = p53 small molecule agonists, cell-based qHTS assay: qHTS cell viability counter screen (AID 1963581); also: nearly all actives have a fitted effect of over 45% in size
Summary of the method: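 p53RE-bla HCT-116 cells were exposed to compounds for 16 h at 37 C; after the beta-lactamase FRET read in the same wells, CellTiter-Glo was added and luminescence (intracellular ATP) read after 30 min at room temperature.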

[8] = p53 small molecule agonists, cell-based qHTS assay (AID 1963582; active = well fitted activation curve with a large enough effect in the signal ratio in the repeat runs, not every such curve was filed as active; the % refers to the signal ratio)
Summary of the method: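 p53RE-bla beta-lactamase reporter cells rested 5 h at 37 C/5% CO2, then received compounds in DMSO by pin transfer and were incubated 16 h at 37 C. LiveBLAzer B/G FRET substrate was loaded for 2 h at room temperature before fluorescence reading.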

[9] = molecular target: 5-hydroxytryptamine receptor 2A (Homo sapiens) (UniProt P28223); experiment: 5-hydroxytryptamine receptor 2A (HTR2A) small molecule antagonists, cell-based qHTS assay (AID 1963586); also: nearly all actives have a fitted effect of over 45% in size
Summary of the method: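 Antagonist-mode intracellular calcium assay: DOI (4 nM) added after 5 min compound pre-incubation at room temperature to dye-loaded HTR2A-CHO cells. Fluorescence followed for 3 min, sampled every second.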

[10] = molecular target: 5-hydroxytryptamine receptor 2A (Homo sapiens) (UniProt P28223); experiment: 5-hydroxytryptamine receptor 2A (HTR2A) small molecule agonists, cell-based qHTS assay (AID 1963587); also: nearly all actives have a fitted effect of over 30% in size
Summary of the method: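 Kinetic calcium-flux fluorescence (2 min, 1 sec intervals) after compound addition in agonist mode. HTR2A-CHO cells were cultured 18 h, then dye-loaded 1 h at 37 C.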

[11] = molecular target: Muscarinic acetylcholine receptor M1 (Homo sapiens) (UniProt P11229); experiment: Cholinergic receptor muscarinic 1 (CHRM1) small molecule antagonists, cell-based qHTS assay (AID 1963588); also: nearly all actives have a fitted effect of over 40% in size
Summary of the method: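 CHRM1-CHO calcium-flux assay, antagonist mode. Cells were seeded 18 h, dye-loaded 1 h at 37 C and given compound for 5 min at RT, then acetylcholine was added at 50nM. FDSS fluorescence was read 3 min; 15 concentrations, three runs.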

[12] = molecular target: Muscarinic acetylcholine receptor M1 (Homo sapiens) (UniProt P11229); experiment: Cholinergic receptor muscarinic 1 (CHRM1) small molecule agonists, cell-based qHTS assay (AID 1963589); also: nearly all actives have a fitted effect of over 35% in size
Summary of the method: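 CHO cells stably expressing human CHRM1, seeded 18 h at 37 C/5% CO2, dye-loaded 1 h at 37 C, then given compound in agonist mode; intracellular calcium fluorescence read kinetically at 1 s intervals. Fifteen concentrations, three independent runs.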

[13] = cAMP Responsive Elements (CRE) small molecule antagonists, cell-based qHTS assay (AID 1963591; active = well fitted inhibition curve with a large enough effect in the signal ratio in the repeat runs, not every such curve was filed as active; the % refers to the signal ratio)
Summary of the method: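 CRE-bla HEK293T cells were plated 18 h at 37 °C/5% CO2, pinned with compound in DMSO, then stimulated with NKH477 at 0.25 uM final for 3 h. LiveBLAzer B/G FRET substrate was added and plates incubated 2 h at room temperature.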

[14] = molecular target: Beta-2 adrenergic receptor (Homo sapiens) (UniProt P07550); experiment: Adrenergic beta2 receptor (ADRB2) small molecule antagonists, cell-based qHTS assay (AID 1963592); also: series mostly up to about 92 µM; nearly all actives have a fitted effect of over 50% in size
Summary of the method: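 Cells (CHO, stable ADRB2 overexpression) incubated 18-20hr at 37C; compounds added from DMSO; agonist mix (1nM isoproterenol, 100uM IBMX, 25uM Ro-20-1724) added; 0.5hr RT; d2-cAMP and anti-cAMP-cryptate added; 1hr RT; 665/615 nm read.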

[15] = molecular target: Beta-2 adrenergic receptor (Homo sapiens) (UniProt P07550); experiment: Adrenergic beta2 receptor (ADRB2) small molecule agonists, cell-based qHTS assay (AID 1963593);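 also: CHO cells stably overexpressing human ADRB2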
Summary of the method: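 CHO cells stably over-expressing ADRB2 were plated overnight at 37C, then dosed with compounds plus a stimulation mix containing 100uM IBMX and 25uM Ro-20-1724 for 0.5hr at room temperature. cAMP was measured by HTRF competition, 1hr.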

[16] = molecular target: D(2) dopamine receptor (Homo sapiens) (UniProt P14416); experiment: Dopamine D2 receptor (DRD2) small molecule agonists, cell-based qHTS assay (AID 1963594); also: nearly all actives have a fitted effect of over 35% in size
Summary of the method: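 cAMP accumulation in DRD2-HEK293 cells measured by HTRF after 1 h detection; compounds added 10 min before NKH477 (200nM […]) forskolin-analogue stimulation, 30 min at room temperature, with Ro20-1724 present at 0.1 mM final.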

[17] = molecular target: D(2) dopamine receptor (Homo sapiens) (UniProt P14416); experiment: Dopamine D2 receptor (DRD2) small molecule antagonists, cell-based qHTS assay (AID 1963595; active = well fitted inhibition curve with a large enough effect in the signal ratio in the repeat runs, with a control signal flat; the % refers to the signal ratio)
Summary of the method: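 Antagonist mode in DRD2-HEK293 cells: after compound addition with 0.1 mM Ro20-1724, cells received quinpirole (12 nM) and NKH477 (200 nM) for 30 min at room temperature; HTRF cAMP read after 1 h detection.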

[18] = p53 small molecule agonists, cell-based qHTS assay with rat liver microsomes (AID 1963578)
Summary of the method: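 Fluorescence from a beta-lactamase reporter under a p53 response element was measured after cells had been incubated 16 h at 37 C with test compound and rat liver microsomes plus NADPH (0.5 mg/mL final each).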

[19] = p53 small molecule agonists, cell-based qHTS assay with human liver microsomes: qHTS cell viability counter screen (AID 1963579); also: nearly all actives have a fitted effect of over 45% in size
Summary of the method: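 Seed p53RE-bla cells at 4,000 per well; incubate 5 h at 37 C; add compound, human liver microsomes and NADPH; incubate 16 h at 37 C; add CellTiter-Glo; after 30 min at room temperature, read luminescence.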

[20] = cAMP Responsive Elements (CRE) small molecule agonists, cell-based qHTS assay (AID 1963590)
Summary of the method: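 CRE-bla HEK 293T cells in DMEM with 10% dialyzed FBS, NEAA, pyruvate and 25 mM HEPES were plated 18 h at 37 C/5% CO2, then exposed to compounds in DMSO for 3 h before LiveBLAzer B/G FRET substrate addition.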

Sequence of D(2) dopamine receptor (Homo sapiens) (P14416 whole entry, looked up): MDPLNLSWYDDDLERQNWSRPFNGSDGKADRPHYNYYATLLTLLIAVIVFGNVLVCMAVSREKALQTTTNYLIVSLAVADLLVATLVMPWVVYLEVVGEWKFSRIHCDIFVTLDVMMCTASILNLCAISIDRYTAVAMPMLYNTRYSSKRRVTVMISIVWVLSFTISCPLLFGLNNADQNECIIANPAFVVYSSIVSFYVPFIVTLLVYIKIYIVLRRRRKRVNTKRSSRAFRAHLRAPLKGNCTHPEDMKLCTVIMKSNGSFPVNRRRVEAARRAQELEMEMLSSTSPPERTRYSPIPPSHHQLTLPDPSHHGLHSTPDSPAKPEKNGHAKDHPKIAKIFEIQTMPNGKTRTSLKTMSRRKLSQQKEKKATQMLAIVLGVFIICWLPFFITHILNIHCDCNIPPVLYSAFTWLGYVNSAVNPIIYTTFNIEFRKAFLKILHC
Sequence of Beta-2 adrenergic receptor (Homo sapiens) (P07550 whole entry, looked up): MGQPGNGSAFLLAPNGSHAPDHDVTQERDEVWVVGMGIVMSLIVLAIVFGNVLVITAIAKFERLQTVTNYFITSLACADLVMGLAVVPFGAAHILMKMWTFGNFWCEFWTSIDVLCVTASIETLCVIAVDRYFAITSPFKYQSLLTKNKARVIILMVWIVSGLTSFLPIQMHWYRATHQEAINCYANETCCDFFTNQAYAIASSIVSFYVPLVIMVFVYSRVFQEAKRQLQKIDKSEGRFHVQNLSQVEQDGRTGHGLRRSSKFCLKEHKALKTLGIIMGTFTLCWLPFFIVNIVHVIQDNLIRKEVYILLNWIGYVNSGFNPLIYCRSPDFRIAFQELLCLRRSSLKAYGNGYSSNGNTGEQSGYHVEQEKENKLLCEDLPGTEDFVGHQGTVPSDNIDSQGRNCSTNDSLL
Sequence of Muscarinic acetylcholine receptor M1 (Homo sapiens) (P11229 whole entry, looked up): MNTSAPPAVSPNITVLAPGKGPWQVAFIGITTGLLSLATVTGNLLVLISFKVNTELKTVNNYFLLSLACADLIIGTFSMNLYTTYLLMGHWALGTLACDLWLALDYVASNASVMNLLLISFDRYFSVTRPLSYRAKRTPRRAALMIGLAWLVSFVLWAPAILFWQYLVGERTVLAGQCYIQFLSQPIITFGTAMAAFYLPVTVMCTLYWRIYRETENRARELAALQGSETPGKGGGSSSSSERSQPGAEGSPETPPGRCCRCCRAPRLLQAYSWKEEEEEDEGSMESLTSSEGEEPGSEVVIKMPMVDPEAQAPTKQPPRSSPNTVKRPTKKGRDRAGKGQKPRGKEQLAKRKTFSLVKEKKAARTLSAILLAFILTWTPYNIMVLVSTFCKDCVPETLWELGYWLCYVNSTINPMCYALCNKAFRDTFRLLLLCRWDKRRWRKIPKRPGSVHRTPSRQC
Sequence of 5-hydroxytryptamine receptor 2A (Homo sapiens) (P28223 whole entry, looked up): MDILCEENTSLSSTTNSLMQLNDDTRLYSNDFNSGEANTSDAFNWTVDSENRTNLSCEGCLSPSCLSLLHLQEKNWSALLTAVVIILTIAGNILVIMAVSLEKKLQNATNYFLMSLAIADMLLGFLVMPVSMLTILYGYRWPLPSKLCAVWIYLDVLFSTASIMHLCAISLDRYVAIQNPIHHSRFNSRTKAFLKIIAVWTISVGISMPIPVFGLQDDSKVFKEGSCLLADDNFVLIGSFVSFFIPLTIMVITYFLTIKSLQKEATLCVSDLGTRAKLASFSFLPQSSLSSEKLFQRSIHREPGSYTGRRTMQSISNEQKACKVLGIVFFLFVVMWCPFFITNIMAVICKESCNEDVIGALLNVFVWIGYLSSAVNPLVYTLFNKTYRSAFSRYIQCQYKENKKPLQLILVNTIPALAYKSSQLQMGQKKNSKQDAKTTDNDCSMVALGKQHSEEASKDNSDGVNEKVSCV
Sequence of Gonadotropin-releasing hormone receptor (Homo sapiens) (P30968 whole entry, looked up): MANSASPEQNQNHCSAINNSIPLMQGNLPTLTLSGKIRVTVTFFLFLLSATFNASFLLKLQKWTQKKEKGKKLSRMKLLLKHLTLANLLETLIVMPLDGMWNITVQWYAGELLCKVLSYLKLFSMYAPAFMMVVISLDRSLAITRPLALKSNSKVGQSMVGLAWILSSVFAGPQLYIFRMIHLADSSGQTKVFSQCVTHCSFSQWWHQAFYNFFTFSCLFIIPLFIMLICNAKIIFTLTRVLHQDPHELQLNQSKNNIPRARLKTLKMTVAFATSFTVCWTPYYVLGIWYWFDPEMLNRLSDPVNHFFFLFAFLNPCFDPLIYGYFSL
Sequence of KiSS-1 receptor (Homo sapiens) (Q969F8 whole entry, looked up): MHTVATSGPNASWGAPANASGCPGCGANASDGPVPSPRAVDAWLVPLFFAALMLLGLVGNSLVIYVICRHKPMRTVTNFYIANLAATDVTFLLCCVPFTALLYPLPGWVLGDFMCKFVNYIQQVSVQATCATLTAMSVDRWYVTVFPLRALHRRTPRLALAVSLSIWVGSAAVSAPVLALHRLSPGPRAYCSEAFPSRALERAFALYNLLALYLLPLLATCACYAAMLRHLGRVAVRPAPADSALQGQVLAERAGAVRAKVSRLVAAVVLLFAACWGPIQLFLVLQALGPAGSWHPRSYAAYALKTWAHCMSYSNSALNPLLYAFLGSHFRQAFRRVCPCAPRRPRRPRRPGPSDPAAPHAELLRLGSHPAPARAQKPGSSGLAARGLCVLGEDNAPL

Structure (SMILES)	Potency [1]	Potency [2]	Potency [3]	outcome [4]	Potency [5]	Potency [6]	Potency [7]	Potency [8]	Potency [9]	Potency [10]	Potency [11]	Potency [12]	Potency [13]	Potency [14]	Potency [15]	Potency [16]	Potency [17]	Potency [18]	Potency [19]	Potency [20]
O=C(CCCCCCCCC#CI)Oc1ccccc1	inactive	inactive	inactive	inactive	inactive	inactive	inactive	inactive	inactive	inactive	inactive	inactive	inactive	inactive	inactive	inactive	inactive			
COc1ccc(-c2coc3cc(O)ccc3c2=O)cc1	inactive	inactive	inactive		inactive	inactive	inactive	inactive	inactive	inactive	inactive	inactive			inactive	inactive	inactive	inactive	inactive	
OC1OCCOC1O (stereo not drawn)	inactive	inactive	inactive		inactive	inactive	inactive	inactive	inactive	inactive	inactive	inactive	inactive	inactive		inactive	inactive	inactive	inactive	inactive
CCCCCCCCCCCCc1ccc(O)cc1	27.3 µM (active)	inactive	inactive	inactive					inactive	inactive				inactive		inactive		inactive	inactive	
CO[Si](CCC1CCC2OC2C1)(OC)OC (stereo not drawn)	inactive	inactive	inactive		inactive	inactive	inactive	inactive	inactive	inactive	inactive	inactive	inactive	inactive		inactive	inactive	inactive	inactive	
C[Si]1(C)N[Si](C)(C)N[Si](C)(C)N1	inactive	inactive	inactive		inactive	inactive	inactive	inactive	inactive	inactive	inactive	inactive	inactive	inactive		inactive		inactive	inactive	inactive
CO[C@@H]1COCC[C@@H]1N[C@@H]1CC[C@@](C(=O)N2CCc3ncc(C(F)(F)F)cc3C2)(C(C)C)C1	inactive	inactive	inactive		inactive	inactive	inactive	inactive	inactive	inactive		inactive	inactive	inactive	inactive	inactive	inactive	inactive	inactive	inactive
